# From PubChem BioAssay
# The source made the active and inactive calls.
# Tests used:
# [1] = tested on: Plasmodium falciparum Sir2 (PF13_0152, Sir2A); experiment: Plasmodium falciparum Sir2A binding compounds – biochemical, small-molecule microarray, 635 nm fluorescence, primary screen (AID 1098); details: fluorescence 635 nm, higher = more signal;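 also: score merges spot fluorescence intensity with its signal-to-noise ratio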
# [2] = probe aDKK1 binding to arrayed compounds – biochemical, biotinylated probe, 635/667 nm fluorescence, primary screen (AID 1099); details: small-molecule microarray, higher = more signal;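 also: score merges 667nm spot fluorescence with signal to noise across triplicate slides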
# [3] = probe aCHRDL2 binding to arrayed compounds – biochemical, biotinylated probe, 635/667 nm fluorescence, primary screen (AID 1100); details: small-molecule microarray, higher = more signal
# [4] = change in splice reporter luminescence, either direction, cell-based, HEK293, spliceosome inhibition project, primary screen (AID 1101); details: HEK293 splicing luciferase reporter, 24 h, higher = more signal, called active from +8 up or from −8 down;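 also: HEK293 cells carrying a splicing-competent luciferase reporter gene; test concentration not given here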
# [5] = target: Fibroblast growth factor 10 (Homo sapiens) (UniProt O15520); experiment: compounds binding fibroblast growth factor 10 – biochemical, small-molecule microarray, 635 nm fluorescence, primary screen (AID 1102); details: FGF10 binding, fluorescence 635 nm, higher = more signal
# [6] = tested on: glycogen synthase kinase-3 (GSK3A per assay name; protocol says GSK3B); experiment: compounds binding glycogen synthase kinase-3 – biochemical, small-molecule microarray, 635 nm fluorescence, GSK3A, primary screen (AID 1103); details: fluorescence 635 nm, higher = more signal; also: the record names both GSK3A and GSK3B
# [7] = target: Epidermal growth factor receptor (Homo sapiens) (UniProt P00533); experiment: compounds binding epidermal growth factor receptor – biochemical, small-molecule microarray, 635 nm fluorescence, primary screen (AID 1104); details: EGFR binding, higher = more signal;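 also: score merges 667 nm emission intensity with spot signal to noise over triplicate slides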
# [8] = target: Follistatin-related protein 3 (Homo sapiens) (UniProt O95633); experiment: compounds binding follistatin-related protein 3 – biochemical, small-molecule microarray, 635 nm fluorescence, primary screen (AID 1105); details: FSTL3 binding, higher = more signal;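 also: score merges emission near 667 nm and signal to noise per printed spot across three slides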
# [9] = target: Dickkopf-related protein 1 (Homo sapiens) (UniProt O94907); experiment: small molecules binding DKK1 protein – biochemical, small-molecule microarray, 635 nm fluorescence scan, primary screen (AID 1106); details: higher = more signal;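 also: score merges emission near 667 nm with signal to noise over three replicate slides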
# [10] = tested on: Inhibin beta A chain (activin A); experiment: small molecules binding activin A – biochemical, small-molecule microarray, 635 nm fluorescence scan, primary screen (AID 1107); details: INHBA, higher = more signal;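 also: mouse activin A protein probed at 4.33 µg/mL on printed slides; score merges bound-protein fluorescence near 667 nm with spot signal-to-noise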
# [11] = tested on: Human papillomavirus type 1a protein E7 (residues 44-93); experiment: small molecules binding HPV E7 44-93 – biochemical, small-molecule microarray, residues 44-93, 635 nm fluorescence, primary screen (AID 1108); details: fluorescence 635 nm, higher = more signal;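 also: E7 fragment applied at 1 µg/mL in TBST for 1 h at 4 C; score combines spot fluorescence with its signal to noise ratio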
# [12] = hepatitis C replication reporter changes, two-sided – Huh7 cells, luciferase reporter, HCV replication inhibitor project, primary screen (AID 1109); details: Huh7 HCV replicon luciferase reporter, 48 h; higher = more signal;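 also: huh7 hepatoma cells harbouring a luciferase neomycin HCV replicon reporter; luciferase luminescence as measure of HCV replicon replication; test concentration not given here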
# [13] = target: Left-right determination factor 2 (Homo sapiens) (UniProt O00292); experiment: small molecules binding LEFTY2 protein – biochemical, small-molecule microarray, 635 nm fluorescence scan, primary screen (AID 1110); details: higher = more signal
# [14] = target: Calmodulin-1 (Homo sapiens) (UniProt P0DP23); experiment: small molecules binding calmodulin-1 with EGTA – biochemical, small-molecule microarray, Cy5-labelled CALM1, profiling panel (AID 1111); details: Cy5-CALM1 binding fluorescence, higher = more signal;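 also: labelled calmodulin applied in Tris saline Tween buffer holding calcium plus EGTA and DTT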
# [15] = target: Calmodulin-1 (Homo sapiens) (UniProt P0DP23); experiment: small molecules binding Ca-loaded calmodulin-1 – biochemical, small-molecule microarray, Cy5-labelled CALM1, plus calcium, artefact control for SMM control-protein annotation, profiling panel (AID 1112); details: Cy5-CALM1 binding fluorescence, higher = more signal;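 also: score merges spot fluorescence with signal to noise from triplicate slides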
# [16] = probe aWnt5a binding to arrayed compounds – biochemical, biotinylated probe, 635/667 nm fluorescence, primary screen (AID 1113); details: small-molecule microarray, higher = more signal;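 also: score merges 667 nm fluorescence intensity with signal-to-noise per printed feature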
# [17] = probe aShh binding to arrayed compounds – biochemical, biotinylated probe, 635/667 nm fluorescence, primary screen (AID 1114); details: small-molecule microarray, higher = more signal;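 also: probe is biotin-labelled aShh protein from a stem cell growth factor screen; measures binding of labelled protein to compounds printed on the slide; score merges feature fluorescence at 667 nm with signal-to-noise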
# [18] = probe aNog binding to arrayed compounds – biochemical, biotinylated probe, 635/667 nm fluorescence, primary screen (AID 1115); details: small-molecule microarray, higher = more signal;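 also: probe is biotinylated aNog protein used at 0.15 µg/mL for 1 h at 4 C; z-score combines 667 nm fluorescence of each spot with its signal to noise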
# [19] = target: Torsin-1A-interacting protein 1 (Homo sapiens) (UniProt Q5JTV8); experiment: compound microarray binding of lysate hLAP1 – cell lysate, small-molecule microarray, COS7 lysate, 635/667 nm fluorescence, primary screen (AID 1116); details: 635 nm fluorescence, higher = more signal
# [20] = target: Alpha-bungarotoxin (Bungarus multicinctus) (UniProt P60615); experiment: compounds binding labelled alpha-BTX control protein – biochemical, small-molecule microarray, Alexa647 label, 635/667 nm fluorescence, artefact control for SMM control protein annotation, profiling panel (AID 1117); details: alpha-BTX-A647 binding fluorescence, higher = more signal
# Chain of Alpha-bungarotoxin (Bungarus multicinctus) (P60615 whole entry, looked up): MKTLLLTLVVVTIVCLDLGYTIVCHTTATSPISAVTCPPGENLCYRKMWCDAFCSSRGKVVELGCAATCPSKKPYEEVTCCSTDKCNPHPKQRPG
# Chain of Fibroblast growth factor 10 (Homo sapiens) (O15520 whole entry, looked up): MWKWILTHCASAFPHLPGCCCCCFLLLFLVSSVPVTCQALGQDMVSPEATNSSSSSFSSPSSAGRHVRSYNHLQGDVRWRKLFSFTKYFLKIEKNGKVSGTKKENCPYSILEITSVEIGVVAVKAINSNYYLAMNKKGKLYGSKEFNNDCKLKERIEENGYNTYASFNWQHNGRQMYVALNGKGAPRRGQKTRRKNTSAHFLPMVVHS
# Chain of Torsin-1A-interacting protein 1 (Homo sapiens) (Q5JTV8 whole entry, looked up): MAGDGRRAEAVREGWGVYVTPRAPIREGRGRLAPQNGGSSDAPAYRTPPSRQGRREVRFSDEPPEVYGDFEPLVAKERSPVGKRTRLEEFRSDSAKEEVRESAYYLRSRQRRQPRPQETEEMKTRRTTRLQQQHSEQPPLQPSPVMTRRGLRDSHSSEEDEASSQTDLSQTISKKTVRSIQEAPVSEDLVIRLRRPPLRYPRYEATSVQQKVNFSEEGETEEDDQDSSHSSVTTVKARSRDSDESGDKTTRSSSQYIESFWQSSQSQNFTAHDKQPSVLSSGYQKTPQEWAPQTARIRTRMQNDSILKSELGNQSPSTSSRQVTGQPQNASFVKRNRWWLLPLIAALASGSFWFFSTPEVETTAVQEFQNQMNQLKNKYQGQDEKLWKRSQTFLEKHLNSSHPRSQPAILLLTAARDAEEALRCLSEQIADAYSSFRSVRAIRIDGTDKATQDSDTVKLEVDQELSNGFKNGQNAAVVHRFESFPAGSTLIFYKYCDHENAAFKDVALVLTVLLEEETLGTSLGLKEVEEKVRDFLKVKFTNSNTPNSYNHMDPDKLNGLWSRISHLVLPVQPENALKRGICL
# Chain of Epidermal growth factor receptor (Homo sapiens) (P00533 whole entry, looked up): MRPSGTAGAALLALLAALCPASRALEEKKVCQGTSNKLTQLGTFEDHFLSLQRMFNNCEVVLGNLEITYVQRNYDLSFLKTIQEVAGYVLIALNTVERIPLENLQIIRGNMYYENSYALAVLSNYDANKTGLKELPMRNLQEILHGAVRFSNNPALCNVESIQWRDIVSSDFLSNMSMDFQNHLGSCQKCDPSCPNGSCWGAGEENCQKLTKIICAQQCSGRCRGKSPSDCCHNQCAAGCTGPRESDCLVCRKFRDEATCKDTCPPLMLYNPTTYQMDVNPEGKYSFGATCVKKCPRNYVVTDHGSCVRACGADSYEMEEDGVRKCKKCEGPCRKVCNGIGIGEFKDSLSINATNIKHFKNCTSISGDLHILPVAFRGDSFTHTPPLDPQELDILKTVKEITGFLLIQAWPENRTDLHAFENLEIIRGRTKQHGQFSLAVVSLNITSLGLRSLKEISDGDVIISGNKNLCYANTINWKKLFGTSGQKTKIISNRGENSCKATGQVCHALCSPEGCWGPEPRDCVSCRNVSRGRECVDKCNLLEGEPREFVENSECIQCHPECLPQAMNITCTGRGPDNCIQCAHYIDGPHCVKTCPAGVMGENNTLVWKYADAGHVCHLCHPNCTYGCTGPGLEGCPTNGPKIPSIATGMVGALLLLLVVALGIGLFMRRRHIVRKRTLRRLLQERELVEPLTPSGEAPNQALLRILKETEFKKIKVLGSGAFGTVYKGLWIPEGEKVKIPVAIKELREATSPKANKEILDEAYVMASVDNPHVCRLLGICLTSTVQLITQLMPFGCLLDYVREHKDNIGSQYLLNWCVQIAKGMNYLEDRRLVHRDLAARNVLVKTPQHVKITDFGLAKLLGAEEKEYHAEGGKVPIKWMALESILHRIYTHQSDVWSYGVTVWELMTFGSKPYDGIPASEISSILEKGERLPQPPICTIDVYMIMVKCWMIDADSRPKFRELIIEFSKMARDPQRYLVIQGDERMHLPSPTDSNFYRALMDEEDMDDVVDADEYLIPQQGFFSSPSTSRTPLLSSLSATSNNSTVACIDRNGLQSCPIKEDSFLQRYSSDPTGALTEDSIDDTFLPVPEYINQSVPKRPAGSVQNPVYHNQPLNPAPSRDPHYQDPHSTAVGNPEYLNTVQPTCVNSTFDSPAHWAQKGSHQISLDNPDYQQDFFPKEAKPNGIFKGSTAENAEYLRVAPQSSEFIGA
# Chain of Left-right determination factor 2 (Homo sapiens) (O00292 whole entry, looked up): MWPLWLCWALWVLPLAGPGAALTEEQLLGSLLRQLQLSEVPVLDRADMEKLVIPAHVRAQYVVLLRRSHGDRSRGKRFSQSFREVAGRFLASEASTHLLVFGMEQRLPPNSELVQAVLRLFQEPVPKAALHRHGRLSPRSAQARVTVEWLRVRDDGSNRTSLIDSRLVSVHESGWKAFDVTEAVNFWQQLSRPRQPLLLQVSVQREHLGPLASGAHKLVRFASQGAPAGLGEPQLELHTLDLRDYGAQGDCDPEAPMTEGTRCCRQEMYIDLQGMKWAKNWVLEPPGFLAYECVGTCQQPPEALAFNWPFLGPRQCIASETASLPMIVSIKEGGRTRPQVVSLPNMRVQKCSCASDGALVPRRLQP
# Chain of Dickkopf-related protein 1 (Homo sapiens) (O94907 whole entry, looked up): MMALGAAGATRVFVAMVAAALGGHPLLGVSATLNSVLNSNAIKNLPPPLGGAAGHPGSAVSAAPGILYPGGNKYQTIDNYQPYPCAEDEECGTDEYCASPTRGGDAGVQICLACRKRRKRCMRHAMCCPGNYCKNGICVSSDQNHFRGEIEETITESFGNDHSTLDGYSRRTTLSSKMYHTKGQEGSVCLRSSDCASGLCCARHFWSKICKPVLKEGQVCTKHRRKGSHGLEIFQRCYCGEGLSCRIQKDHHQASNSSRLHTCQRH
# Chain of Follistatin-related protein 3 (Homo sapiens) (O95633 whole entry, looked up): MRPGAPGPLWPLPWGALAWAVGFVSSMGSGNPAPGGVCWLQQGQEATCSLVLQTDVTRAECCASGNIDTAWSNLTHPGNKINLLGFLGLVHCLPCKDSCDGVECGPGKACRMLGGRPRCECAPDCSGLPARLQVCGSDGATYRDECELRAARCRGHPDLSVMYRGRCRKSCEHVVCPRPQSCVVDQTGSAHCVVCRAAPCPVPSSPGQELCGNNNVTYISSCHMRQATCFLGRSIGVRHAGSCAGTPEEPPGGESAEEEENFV
Structure (SMILES),composite z-score [1],composite z-score [2],composite z-score [3],z-score [4],composite z-score [5],composite z-score [6],composite z-score [7],composite z-score [8],composite z-score [9],composite z-score [10],composite z-score [11],z-score [12],composite z-score [13],composite z-score [14],composite z-score [15],composite z-score [16],composite z-score [17],composite z-score [18],composite z-score [19],composite z-score [20]
CO[C@H]1COC(=O)CC=C[C@H](C)COC(=O)[C@@H](C)NC(=O)CC=C[C@@H]1C,1.56,-0.335,-1.42,-1.31 (inactive),0.337,0.913,1.32,1.47,1.65,0.872,-1.45,-1.83,1.54,-1.13,-2.44,-0.0816,-0.0035,-0.137,0.621,0.13
CO[C@@H]1COC(=O)CC=C[C@H](C)[C@H](OC)COC(=O)[C@H](C)NC(=O)CC=C[C@H]1C,0.657,-0.546,-1.31,0.671 (inactive),0.616,0.918,0.745,1.44,1.18,1.74,-0.724,1.39,0.965,-0.981,-2.34,-0.0145,0.479,-0.368,-0.242,-0.592
CC(C)=CCCC(C)=CCON=C1C[C@@H](O)[C@@H](O)[C@@H]2[C@@H]3C(=O)N(C4CCCCC4)C(=O)[C@@H]3CC[C@@H]12,0.511,-0.355,-0.858,0.956 (inactive),0.368,-0.345,0.859,0.502,0.996,1.04,0.0997,-0.471,0.464,-0.403,-1.15,-0.128,-0.209,-0.261,0.259,-0.0585
CCOC(=O)[C@H](CC(C)C)NC(=O)CCC1CC(OC(=O)NCCc2ccc(F)cc2)CC2(CCCC(COC(=O)NCCc3ccc(Cl)cc3)O2)O1 (stereo not given in full),0.654,-0.26,-0.681,0.0483 (inactive),0.675,0.46,0.517,0.79,0.483,-1.71,0.585,-1.19,0.839,-0.222,-0.0499,-0.0044,-0.156,-0.45,0.456,1.02
CO[C@@H]1COC(=O)[C@@H](C)NC(=O)CC=C[C@@H](C)[C@H](NS(=O)(=O)c2ccc(C)cc2)COC(=O)[C@H](C)NC(=O)CC=C[C@H]1C,1.49,-0.629,-1.22,0.347 (inactive),0.611,0.625,0.57,0.661,0.822,1.4,-0.0926,0.0975,0.765,-1.74,-1.94,-0.0045,-0.0709,-0.433,0.392,-0.744
COC(=O)CC=C[C@@H](C)[C@@H](C=NO[C@@H](C)c1cn([C@H](CO)Cc2ccccc2)nn1)OC,0.361,-0.435,-0.572,-0.772 (inactive),0.229,0.165,0.523,0.31,0.498,-0.163,0.939,0.0629,0.499,-1.04,-1.48,-0.0944,-0.138,0.15,-0.0644,-0.027
O=C1C[C@@H](O)[C@@H](O)[C@@H]2[C@@H]3C(=O)N(C[C@@H]4CCCO4)C(=O)[C@@H]3CC[C@@H]12,0.495,-0.185,-0.7,-0.0639 (inactive),0.612,0.718,0.573,0.761,0.823,-0.0076,0.27,-0.321,0.723,0.187,-0.426,-0.0239,-0.106,-0.303,0.119,0.506
CCN1C(=O)[C@H]2[C@H]3[C@H](O)[C@H](O)CC(=NOCC(C)C)[C@@H]3CC[C@H]2C1=O,0.85,-0.0898,-0.672,0.272 (inactive),0.546,1.24,0.767,0.912,0.797,-0.599,1.33,-0.0305,0.32,-0.39,-0.682,-0.096,-0.0709,-0.255,0.317,0.13
COC(=O)[C@H](C)NC(=O)CCC1CC(OC(=O)NCc2ccc3c(c2)OCO3)CC2(CCCC(COC(=O)NCc3cccc(C(F)(F)F)c3)O2)O1 (stereo not given in full),1.02,0.114,-0.289,0.562 (inactive),0.818,0.622,0.223,1.14,0.235,-0.0499,0.817,-1.79,1.11,0.601,-0.311,-0.113,0.0756,0.33,0.794,0.446
COc1ccc(O[C@H]2C=C[C@@H](c3ccccc3)O[C@@H]2CON=CC[C@@H]2C=C[C@H](OC(C)=O)[C@@H](COC(C)=O)O2)cc1,0.277,-0.229,0.0216,0.731 (inactive),-0.0104,-0.603,0.238,0.128,0.105,0.606,-0.332,-0.821,0.425,-0.169,-0.282,-0.145,-0.221,-0.083,0.28,-0.0924
COc1ccc(O[C@H]2C=C[C@@H](c3ccccc3)O[C@@H]2CON=C(C)CCC(=O)OC[C@H]2O[C@H](c3ccccc3)C=C[C@@H]2Oc2ccc(OC)cc2)cc1,0.0844,-0.252,0.2,0.114 (inactive),-1.19,-1.59,-1.63,-1.25,-0.591,0.95,-1.52,-1.15,-1.08,-0.63,-0.702,-0.176,-0.276,0.646,-1.17,-0.792
